This note sets out measurements from PubChem BioAssay AID1851 (National Center for Advancing Translational Sciences (NCATS), 2009).

Hit rate of the full screen: of about 16,000 compounds, about 5,700 (36%) were called active. Inconclusive results (about 24%) are left out. The list shows a part of the results. Values without a mark were called inactive. The call rests on the fitted dose curve; in most records, active means well fitted curve in the direction sought with a large enough effect; inconclusive means small, poorly fitted or top-dose-only effect, or effect the other way; inactive means no such curve, though single readings can be large or run the other way.
On the % scale 0 is the no-effect control and ±100 the full control effect.

The target in this experiment is Cytochrome P450 1A2 (Homo sapiens) (UniProt P05177). The experiment can be described thus: Cytochrome panel assay with activity outcomes. Particulars: recombinant CYP, pro-luciferin dealkylation, luminescence, p450-cyp1a2; series mostly up to 57.1 µM; activity, negative = inhibition: at the top concentration.
Cytochrome P450 1A2 (Homo sapiens), sequence (P05177 whole entry, looked up): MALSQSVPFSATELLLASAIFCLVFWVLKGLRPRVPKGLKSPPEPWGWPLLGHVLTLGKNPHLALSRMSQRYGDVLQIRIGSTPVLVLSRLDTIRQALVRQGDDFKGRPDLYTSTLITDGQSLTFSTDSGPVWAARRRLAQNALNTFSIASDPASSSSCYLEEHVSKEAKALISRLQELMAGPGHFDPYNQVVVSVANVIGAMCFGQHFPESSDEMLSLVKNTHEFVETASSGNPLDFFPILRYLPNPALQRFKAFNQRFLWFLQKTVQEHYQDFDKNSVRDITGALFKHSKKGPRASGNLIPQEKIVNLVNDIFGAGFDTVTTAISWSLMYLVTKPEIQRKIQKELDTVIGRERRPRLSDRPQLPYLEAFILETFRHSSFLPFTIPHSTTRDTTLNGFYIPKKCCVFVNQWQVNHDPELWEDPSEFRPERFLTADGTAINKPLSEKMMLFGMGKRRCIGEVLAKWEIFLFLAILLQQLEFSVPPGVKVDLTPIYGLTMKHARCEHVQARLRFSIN
Consider `O[C@]1(c2ccccc2)c2ccccc2NC2=NCCN21`, for which the activity, negative = inhibition was -14.8% [at 11.4 µM]. Same read-out and setting: the result for `Fc1ccc(-c2[nH]ncc2-c2nnnn2-c2ccccc2)c(F)c1` reads -19%. In the case of `OC(COCC1COc2ccccc2O1)CN1CCN(c2ccccc2F)CC1` (stereo not drawn), the “activity, negative = inhibition” value is -22.8%. On the same count and under the same terms, the result for `CN1CCN(C(=O)C(C(=O)c2ccc(F)cc2)n2ccccc2=O)CC1` (stereo not drawn) reads -0.425%; that for `Cn1cccc1C(=O)N1CCC2(CC1)CN(c1ccncc1)C2`, 0.971%; that for `Cc1ccc(N2CC(C(=O)Nc3cc(C)on3)CC2=O)cc1` (stereo not drawn), -15.9%. On to `COc1cc(OC)cc(C(=O)NC(=S)Nc2ccc(Cl)c(C(=O)O)c2)c1`, for which the “activity, negative = inhibition” value is -4.61%. For `CS(=O)(=O)N1CCC2(CCCN(c3ccncc3)C2)CC1`, the “activity, negative = inhibition” value is -11.4%.

In the case of `O=c1cc(-c2ccccc2)[nH]n1-c1ccc([N+](=O)[O-])cc1`, the AC50 is 22.4 µM (active). Regarding `CS(=O)(=O)N1CCN(c2ccc([N+](=O)[O-])c(NCc3ccccc3)c2)CC1`, the AC50 was 12.6 µM (active). In the case of `COc1ccc(CNc2nc(-c3ccccc3CN(C)C)nc3ccccc23)c(OC)c1`, the AC50 was 10 µM (active).

For `Cc1ccc(C(=O)NCc2ccc(N3CCN(C(=O)OC(C)(C)C)CC3)cc2)cc1`, the “activity, negative = inhibition” value is -2.17%. Still for that read-out and setting: then `Nc1nc(SCc2ccccc2Cl)cc(C(=O)O)n1`, with 6.21% [at 2.29 µM]. As to `C=CCNC(=O)c1ccc2nc(-c3ccccc3)c(-c3ccccc3)nc2c1`, the AC50 was 15.8 µM (active). Consider `COc1ccc(OC)c(S(=O)(=O)N2CCC(C(=O)NCCc3ccccc3)CC2)c1`, for which the “activity, negative = inhibition” value was 3.39%. Still for that read-out and setting: then `COCOc1cc(OC)ccc1C(=O)/C=C\c1ccc2c(c1)OCO2`, with -3.69% [at 11.4 µM].

On to `CCC(=O)N[C@@H]1CCc2cccc(OC)c2C1`, for which the AC50 is 12.6 µM (active). In the case of `N/N=C1/c2ccccc2N[C@H]1OC(=O)Nc1ccccc1`, the AC50 is 0.501 µM (active).

Take `Cc1cnc(NC(=O)CSc2ccc(Cl)cc2)s1`: the AC50 was 3.16 µM (active). On to `CCNc1ncc2nc(C)c(=O)n(C)c2n1`, for which the concentration at half-maximal activity (AC50) is 5.01 µM (active).

For `COC(=O)[C@@]1(Cc2ccccc2)[C@H]2c3cc(C(=O)N4CCCC4)n(CCc4ccccn4)c3C[C@H]2CN1C(=O)c1ccccc1`, the “activity, negative = inhibition” value is -11.2%.

For `C/C(=N\N=C1\NC(=O)CC(C(=O)O)S1)c1cccs1` (stereo not drawn), the “activity, negative = inhibition” value was -18.6%. For the compound `Cc1cc(-c2cc(-c3ccc(Cl)cc3)nc(N)c2C#N)co1`, the AC50 was 8.91 µM (active). In the case of `O=C1CCCC=C1[C@@H](O)CCOC(c1ccccc1)(c1ccccc1)c1ccccc1`, the activity, negative = inhibition was -6.79% [at 11.4 µM].

For the compound `CC(C)OCCCNC(=O)C1CC(=O)N(C2CCCCCCC2)C1` (stereo not drawn), the “activity, negative = inhibition” value is -16.6%. Consider `O=[N+]([O-])/C=C\c1cc2ccccc2[nH]1`, for which the AC50 was 1.26 µM (active). Turning to `Cn1c(=O)c2[nH]c(CCS)nc2n(C)c1=O`, the “activity, negative = inhibition” value was -15.3% [at 11.4 µM].

Take `CC(=O)N1CCC2(CCCN(C(=O)Nc3cccc(F)c3)C2)CC1`: the “activity, negative = inhibition” value was -8.44%.

`COC(=O)/C=C\CCc1coc(/C=C\CNC(=O)OC)n1`: the activity, negative = inhibition was 2.69% [at 11.4 µM]. Turning to `CC(C)n1nnnc1SCC(=O)NCCc1ccccc1`, the AC50 is 12.6 µM (active). Consider `COc1ccccc1CN1C(=O)c2ccncc2C1=O`, for which the AC50 was 14.1 µM (active). Take `COc1cc(-c2nnc(-c3ccc(N4CCOCC4)cc3)o2)cc(OC)c1OC`: the “activity, negative = inhibition” value was -18.7%. As for `Clc1ccc2c(NC3CCC(N4CCCCC4)CC3)ccnc2c1` (stereo not drawn), the activity, negative = inhibition was -15.7% [at 2.29 µM].

Regarding `CC[C@@H]1CN2CCc3cc(OC)c(OC)cc3[C@H]2C[C@@H]1C[C@H]1NCCc2cc(OC)c(OC)cc21`, the activity, negative = inhibition was -3.72% [at 25.6 µM]. In the case of `CCC1(C)Cc2c(sc3nnn(CC(=O)Nc4ccc(C)cc4)c(=O)c23)CO1` (stereo not drawn), the AC50 was 14.1 µM (active). On the same count and under the same terms, the result for `O=C(N/N=C/c1ccc(Cl)cc1Cl)c1cccc(F)c1` reads 1.78 µM (active). For the compound `CCOc1cc(/C=C2/NC(=O)N(CC(=O)Nc3cccc(C)c3)C2=O)ccc1OC`, the “activity, negative = inhibition” value was 1.61%.

As for `Cc1cc(C)n(-c2cc(N3CCN(S(=O)(=O)c4ccc(C)c(C)c4)CC3)ccc2[N+](=O)[O-])n1`, the “activity, negative = inhibition” value was 5.25%. In the case of `Nc1ccc(C(=O)N/N=C/c2ccccc2)cc1`, the AC50 is 25.1 µM (active). On to `O=C(O)[C@@H](O)Cc1ccccn1`, for which the activity, negative = inhibition is -9.06% [at 11.4 µM].

As for `CCOc1nc(N=C(N)N)nc2c(C)cccc12`, the concentration at half-maximal activity (AC50) was 0.178 µM (active).

Turning to `Cc1ccc(-n2c(O)cnc2Nc2nc(C)cc(C)n2)cc1`, the AC50 is 5.01 µM (active). On the same count and under the same terms, the result for `CSC1=C(C#N)C(c2ccccc2Cl)C2=C(N1)c1ccccc1C2=O` (stereo not drawn) reads 0.708 µM (active). With `CCCC[P+](CCCC)(CCCC)Cc1ccc(NC(=O)[C@@H](Cc2ccc3ccccc3c2)NC(=NC2CCCCC2)NC2CCCCC2)cc1`, the AC50 was 31.6 µM (active).

As for `CN1CCN(c2nc(-c3cccc(C#N)c3)nc3ccccc23)CC1`, the AC50 is 1.58 µM (active). Consider `O=C(c1csnn1)N1CCC[C@@]2(CCN(c3ccccn3)C2)C1`, for which the “activity, negative = inhibition” value was -10.2%. As for `CSc1nc(-c2ccc(C)cc2)nc(C(Cl)Cl)n1`, the AC50 was 1.41 µM (active).

For `N=C(N)S[C@H]1c2ccccc2-c2cc([N+](=O)[O-])ccc21`, the AC50 was 0.158 µM (active).

The term AC50 denotes the concentration at which the activity in the assay is half-maximal.
